Assay [1] relates to XIP peptide (Xip251-270) binding. The assay can be described thus: XIP fragment 251-270 binding compounds – biochemical, small-molecule microarray, fluorescence 635/667 nm, 0.1 µg/mL protein, primary screen (AID 1182). Conditions: fluorescent protein binding, 635 nm, higher = more signal, called active from +8 up or from −8 down.
The test system of a further assay is XIP peptide (Xip251-270). Briefly: compounds binding XIP fragment 251-270 – biochemical, small-molecule microarray, fluorescence 635/667 nm, 0.5 µg/mL protein, primary screen (AID 1183). Conditions: fluorescence 635 nm, higher = more signal.
Assay [2] is described as follows: blood-stage malaria parasite viability loss – strain 3D7, DAPI fluorescence, 100 nL, primary screen (AID 1184).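 Note: parasites grown inside human red blood cells in medium with human serum.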 Conditions: P. falciparum 3D7 growth, 3 d, higher = more signal.
The target in assay [3] is Homeobox protein Hox-A13 (Mus musculus) (UniProt Q62424). Briefly: disruptors of Hoxa13 oligonucleotide interaction – biochemical, fluorescence polarization, labeled oligonucleotide, primary screen (AID 1185). Particulars: Hoxa13:DNA binding, 15 min, higher = more signal, called active from +8 up or from −8 down. A general note: Polarisation of emitted light reports the rotation of a fluorescent probe.
Sequence of Homeobox protein Hox-A13 (Mus musculus) (Q62424 whole entry, looked up): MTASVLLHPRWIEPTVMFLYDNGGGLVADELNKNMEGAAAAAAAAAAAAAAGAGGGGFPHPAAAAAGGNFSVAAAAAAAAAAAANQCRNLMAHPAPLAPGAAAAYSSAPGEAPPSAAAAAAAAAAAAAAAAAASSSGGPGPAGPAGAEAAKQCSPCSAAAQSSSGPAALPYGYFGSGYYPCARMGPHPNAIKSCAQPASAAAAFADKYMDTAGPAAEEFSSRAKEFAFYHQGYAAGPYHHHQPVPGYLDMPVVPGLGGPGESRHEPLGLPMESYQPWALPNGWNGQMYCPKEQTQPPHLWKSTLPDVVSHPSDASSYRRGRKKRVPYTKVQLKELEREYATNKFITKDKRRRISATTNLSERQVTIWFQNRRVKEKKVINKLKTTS

A short description of assay [4]: blockers of DNA damage checkpoint Chk1 activation – imaging, HeLa, hydroxyurea, phospho-Chk1 antibody, percent positive cells, primary screen (AID 1186). Particulars: hydroxyurea-induced phospho-Chk1 immunofluorescence imaging, higher = more signal.
Assay [5] in a line: blockers of DNA damage checkpoint Chk1 activation – imaging, HeLa, hydroxyurea, phospho-Chk1 nuclear intensity, primary screen (AID 1187). Conditions: hydroxyurea-induced phospho-Chk1 immunofluorescence imaging, higher = more signal.

Active and inactive are the calls of the source. Unless noted, the rule behind the calls is not given here.

For the compound `NC(=O)[C@H]1[C@@H]2C(=O)O[C@@H](c3ccccc3)[C@@H](c3ccccc3)N2[C@@H](c2ccc(O)cc2)[C@]12C(=O)Nc1ccc(C#CCCO)cc12`, the composite z-score in assay [1] is -0.0876 (inactive); with XIP peptide (Xip251-270), -0.413. For the same compound, the z-score in assay [2] was -0.629; in assay [3] it was -5.7 (inactive); in assay [4], -0.0158 (inactive); in assay [5], -0.651 (inactive).

In the case of `COCCOC(=O)N1C(=O)[C@@]2(c3cc(C#CC4(O)CCCCCC4)ccc31)[C@H](C(=O)N1CCCCCCC1)[C@H]1C(=O)O[C@H](c3ccccc3)[C@H](c3ccccc3)N1[C@@H]2c1ccc(O)cc1`, the composite z-score in assay [1] is 0.888 (inactive); with XIP peptide (Xip251-270), 0.683. In addition, the z-score is -2.19 in assay [2], 3.51 (inactive) in assay [3], -0.169 (inactive) in assay [4] and 0.085 (inactive) in assay [5].

Take `CN(C)C(=O)[C@@]1(Cc2ccccc2N=[N+]=[N-])N=C(c2ccc(OCCCO)cc2)O[C@H]1c1ccccc1CN=[N+]=[N-]`: the composite z-score in assay [1] was 0.0857 (inactive); in the assay with XIP peptide (Xip251-270) it was 0.896. The z-score in assay [2] is -2.25; in assay [3], -1.82 (inactive); in assay [4], -0.554 (inactive); in assay [5], -0.339 (inactive).

For the compound `O=C1C2C=CC(C(O)Cc3ccccc3)N(Nc3ccc([N+](=O)[O-])cc3)C2C(=O)N1c1ccccc1` (configuration not stated), the figures for the composite z-score (in assay [1]; with XIP peptide (Xip251-270)) were 2.76 (inactive) and -0.224, respectively. Moreover, the z-score in assay [2] was -0.463; in assay [3], -5.69 (inactive); in assay [4], 0.433 (inactive); in assay [5] it was -0.541 (inactive).

`[N-]=[N+]=NCc1ccccc1C[C@]1(C(N)=O)N=C(c2ccc(OCCCO)cc2)O[C@H]1c1ccccc1CN=[N+]=[N-]`: the composite z-score in assay [1] is 1.04 (inactive); with XIP peptide (Xip251-270) it was -0.285. Moreover, the z-score in assay [2] was -2.29; in assay [3], 1.67 (inactive); in assay [4] it was -0.442 (inactive); in assay [5], -0.427 (inactive).

`O=C(CS)NCCCCCNC(=O)[C@H]1C[C@H]2C(=O)N3CCC[C@H]3C(=O)N2[C@H]1c1ccc(O)cc1`: the figures for the composite z-score (in assay [1]; in the assay with XIP peptide (Xip251-270)) were 0.215 (inactive) and -1.02, respectively. Besides, the z-score in assay [2] was -0.0463; in assay [3], -3.01 (inactive); in assay [4] it was 0.23 (inactive); in assay [5], 0.426 (inactive).

Turning to `C=C(COC)/C(=C/C[C@@H](OC(C)=O)c1cccc(OCCO)c1)c1cc(C(=O)OC)ccc1OC`, the composite z-score is -0.496 (inactive) in assay [1] and -0.5 in the assay with XIP peptide (Xip251-270). Besides, the z-score in assay [2] was -2.56; in assay [3] it was -4.24 (inactive); in assay [4] it was -0.8 (inactive); in assay [5], -0.95 (inactive).

For `C=CCC(OC(C)=O)[C@@H]1[C@@H](N(Cc2cc3ccccc3o2)C(=O)Cc2ccc(F)cc2)c2cc(OCCCO)ccc2N1C(=O)c1ccc(-c2ccccc2)cc1` (some centres not stated), the composite z-score in assay [1] is -0.618 (inactive); with XIP peptide (Xip251-270), -0.666. Besides, the z-score was -0.0101 in assay [2], -1.04 (inactive) in assay [3], 0.0934 (inactive) in assay [4] and 0.192 (inactive) in assay [5].

On to `N#Cc1ccc(NN2C(C(O)CCc3ccccc3)C=CC3C(=O)N(c4ccccc4)C(=O)C32)cc1` (configuration not stated), for which the figures for the composite z-score (in assay [1]; in the assay on XIP peptide (Xip251-270)) were 1.15 (inactive) and -0.279, respectively. In addition, the z-score was 0.484 in assay [2], -4.3 (inactive) in assay [3], -0.13 (inactive) in assay [4] and -0.424 (inactive) in assay [5].

For `C=CCNC(=O)[C@H]1[C@@H]2C(=O)O[C@@H](c3ccccc3)[C@@H](c3ccccc3)N2[C@@H](c2ccc(O)cc2)[C@]12C(=O)Nc1ccc(C#CCNC(N)=O)cc12`, the values for the composite z-score (in assay [1]; with XIP peptide (Xip251-270)) were 0.342 (inactive) and 0.0866, respectively. Also, the z-score in assay [2] was -0.491; in assay [3], -2.56 (inactive); in assay [4], 0.191 (inactive); in assay [5] it was 0.424 (inactive).

On to `CC/C=C/C(=O)N(C[C@@H]1CCCO1)[C@@H]1CC(C(=O)NCCO)=C[C@H](Oc2c(I)cc(CO)cc2OC)[C@H]1O`, for which the composite z-score in assay [1] was 0.969 (inactive); in the assay with XIP peptide (Xip251-270), -0.769. Further, the z-score in assay [2] was -1.03; in assay [3] it was -5.37 (inactive); in assay [4], 1 (inactive); in assay [5], 1.11 (inactive).

`COCCOC(=O)N1C(=O)[C@@]2(c3ccccc31)[C@H](C(=O)N1CCc3cc(OC)c(OC)cc3C1)[C@H]1C(=O)O[C@H](c3ccccc3)[C@H](c3ccccc3)N1[C@@H]2c1ccccc1OCCO`: the composite z-score in assay [1] was 0.227 (inactive); with XIP peptide (Xip251-270), 0.741. Also, the z-score in assay [2] was -1.9; in assay [3], -0.573 (inactive); in assay [4], -0.0955 (inactive); in assay [5] it was -0.08 (inactive).

For `CCOC(=O)C1=CC[C@@H](c2ccccc2)N(S(=O)(=O)c2ccc(C)cc2)[C@H]1C`, the composite z-score in assay [1] is 0.214 (inactive); with XIP peptide (Xip251-270), 0.862. Moreover, the z-score in assay [2] is -1.5; in assay [3], -2.38 (inactive); in assay [4] it was -0.325 (inactive); in assay [5], -0.586 (inactive).

With `Cc1ccc(N2C(=O)c3ccccc3[C@@H](C(=O)NCc3ccccc3)[C@@H]2c2ccc(CO)cc2)nc1`, the composite z-score in assay [1] was -0.337 (inactive); with XIP peptide (Xip251-270) it was -0.98. The z-score is -0.432 in assay [2], -0.681 (inactive) in assay [3], -0.639 (inactive) in assay [4] and -0.627 (inactive) in assay [5].

For the compound `C/C(=N\O)C(=O)NCCCCCNC(=O)OCc1ccccc1`, the composite z-score was 0.759 (inactive) in assay [1] and 0.58 in the assay with XIP peptide (Xip251-270). The z-score is 0.574 in assay [2], -0.408 (inactive) in assay [3], -0.103 (inactive) in assay [4] and -0.394 (inactive) in assay [5].

Turning to `C=C(COC)/C(=C/C[C@@H](OC(=O)c1ccncc1)c1ccc(OCCO)cc1)c1cc(C(=O)OC)ccc1OC`, the composite z-score in assay [1] is 1.08 (inactive); with XIP peptide (Xip251-270), 0.749. Also, the z-score was -2.98 in assay [2], -4.62 (inactive) in assay [3], -0.252 (inactive) in assay [4] and 0.535 (inactive) in assay [5].

As to `CC(C)=C1C(=O)C(c2ccccc2)=C2CN3C(=O)N(CCc4ccccc4)C(=O)[C@]3(Cc3ccccc3)[C@H]21`, the values for the composite z-score (in assay [1]; in the assay with XIP peptide (Xip251-270)) were -0.315 (inactive) and -0.78, respectively. Further, the z-score in assay [2] is -0.774; in assay [3], -0.972 (inactive); in assay [4], 0.844 (inactive); in assay [5] it was 0.84 (inactive).

For the origin of these results see PubChem BioAssay.
